Counter-ions that a name gives are not always drawn. ± gives the standard deviation.
Tests used:
[1] = test system: Jurkat; experiment: mean cell size (FSC-A) relative to DMSO control (fraction of control); higher = larger cells; details: 48 h
In short: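 Jurkat cells at 600 cells/µl were incubated for 1 h and then treated for 48h with the Enzo Screen-Well FDA Approved Drug Library v2.0 at 25µM, with DMSO at 0.9% (v/v) final. Compounds that reduced counts below 20% of controls were retested in 10-fold dilutions down to 25nM. Cell count and mean cell size, taken as forward scatter area, were measured by flow cytometry relative to solvent-only controls. Each plate carried 6-12 controls, and values are means of 3 biological replicates.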

[2] = test system: Jurkat; experiment: cell count relative to DMSO control (fraction of control); higher = more cells (less growth inhibition); details: 48 h

| Structure (SMILES) | mean cell size [1] | cell count [2] |
| --- | --- | --- |
| CN(Cc1cnc2nc(N)nc(N)c2n1)c1ccc(C(=O)N[C@@H](CCC(=O)O)C(=O)O)cc1 [Methotrexate] (concentration: 25 nM) | 1.16 ± 0.035 | 0.499 ± 0.093 |
| C=CC(N)CCC(=O)O (stereo unspecified) [Vigabatrin] (concentration: 25 µM) | 1.002 ± 0.0073 | 0.829 ± 0.075 |
| CN(C)CCCN1c2ccccc2CCc2ccccc21 [Imipramine·HCl] (concentration: 25 µM) | 0.952 ± 0.045 | 0.525 ± 0.16 |
| CCC(=O)NCC[C@@H]1CCc2ccc3c(c21)CCO3 [Ramelteon] (concentration: 25 µM) | 1.04 ± 0.066 | 0.926 ± 0.11 |
| O=C1CCC(N2C(=O)c3ccccc3C2=O)C(=O)N1 (stereo unspecified) [Thalidomide] (concentration: 25 µM) | 0.922 ± 0.015 | 1.01 ± 0.12 |
| N[C@@H](Cc1cc(I)c(Oc2ccc(O)c(I)c2)c(I)c1)C(=O)O [Liothyronine·Na] (concentration: 25 µM) | 0.966 ± 0.02 | 0.648 ± 0.15 |
| NC(=O)N[C@@H](CCC(=O)O)C(=O)O [Carglumic Acid] (concentration: 25 µM) | 0.936 ± 0.037 | 0.806 ± 0.1 |
| CC(CN(C)C)CN1c2ccccc2CCc2ccccc21 (stereo unspecified) [Trimipramine Maleate] (concentration: 25 µM) | 1.02 ± 0.022 | 0.834 ± 0.056 |
| Cc1cccc(CN2CCN(C(c3ccccc3)c3ccc(Cl)cc3)CC2)c1 (stereo unspecified) [Meclizine Dihydrochloride] (concentration: 25 µM) | 0.965 ± 0.024 | 0.703 ± 0.088 |
| CCN(CC)C(=S)SSC(=S)N(CC)CC [Disulfiram] (concentration: 25 µM) | 0.959 ± 0.051 | 0.559 ± 0.15 |
| CC(=O)N[C@H]1[C@H]([C@H](O)[C@H](O)CO)OC(C(=O)O)=C[C@@H]1NC(=N)N [Zanamivir] (concentration: 25 µM) | 0.993 ± 0.052 | 0.647 ± 0.18 |
| Nc1c2c(nc3ccccc13)CCCC2 [Tacrine·HCl] (concentration: 25 µM) | 0.9808 ± 0.0065 | 0.854 ± 0.017 |
| NNC(=O)c1ccncc1 [Isoniazid] (concentration: 25 µM) | 0.969 ± 0.022 | 0.925 ± 0.019 |
| CNC(=O)c1cnn(-c2nc(N)c3ncn([C@@H]4O[C@H](CO)[C@@H](O)[C@H]4O)c3n2)c1 [Regadenoson] (concentration: 25 µM) | 0.991 ± 0.035 | 0.883 ± 0.11 |
| C#C[C@]1(O)CC[C@H]2[C@@H]3CCC4=CCCC[C@@H]4[C@H]3C(=C)C[C@@]21CC [Desogestrel] (concentration: 25 µM) | 0.943 ± 0.018 | 1.03 ± 0.027 |
| Clc1ccccc1CN1CCc2sccc2C1 [Ticlopidine·HCl] (concentration: 25 µM) | 0.922 ± 0.011 | 0.752 ± 0.017 |
| COC(=O)[C@H](c1ccccc1Cl)N1CCc2sccc2C1 [Clopidogrel Hydrogen Sulfate] (concentration: 25 µM) | 0.981 ± 0.051 | 0.942 ± 0.095 |
| O=C(O)[C@H]1/C(=C/CO)O[C@@H]2CC(=O)N21 [Clavulanate Potassium] (concentration: 25 µM) | 0.994 ± 0.011 | 0.787 ± 0.095 |
| NCCC(O)(P(=O)(O)O)P(=O)(O)O [Pamidronate Disodium  Pentahydrate (Pamidronic Acid)] (concentration: 25 µM) | 0.967 ± 0.034 | 0.822 ± 0.023 |
| CCC[C@@H]1C[C@@H](C(=O)N[C@@H]([C@H]2O[C@H](SC)[C@H](O)[C@@H](O)[C@H]2O)[C@@H](C)O)N(C)C1 [Lincomycin·HCl] (concentration: 25 µM) | 1.1 ± 0.045 | 0.754 ± 0.11 |
| CNCCC(Oc1ccc(C(F)(F)F)cc1)c1ccccc1 (stereo unspecified) [Fluoxetine·HCl] (concentration: 25 µM) | 0.992 ± 0.039 | 0.68 ± 0.14 |
| Nc1ccc(S(=O)(=O)c2ccc(N)cc2)cc1 [Dapsone] (concentration: 25 µM) | 0.9573 ± 0.0072 | 0.976 ± 0.1 |
| CCCc1nc2c(C)cc(-c3nc4ccccc4n3C)cc2n1Cc1ccc(-c2ccccc2C(=O)O)cc1 [Telmisartan] (concentration: 25 µM) | 0.951 ± 0.032 | 0.725 ± 0.051 |
| NC(=O)c1ncn([C@@H]2O[C@H](CO)[C@@H](O)[C@H]2O)n1 [Ribavirin] (concentration: 25 µM) | 0.9983 ± 0.0034 | 0.625 ± 0.077 |
| O=C(O)CCNC(=O)c1ccc(/N=N/c2ccc(O)c(C(=O)O)c2)cc1 [Balsalazide] (concentration: 25 µM) | 0.964 ± 0.013 | 0.669 ± 0.047 |
| C[C@]12CC[C@@H]3c4ccc(O)cc4CC[C@H]3[C@@H]1CCC2=O [Estrone] (concentration: 25 µM) | 0.963 ± 0.033 | 0.842 ± 0.094 |
| CO/N=C(\C(=O)N[C@@H]1C(=O)N2C(C(=O)OCOC(=O)C(C)(C)C)=C(/C=C\c3scnc3C)CS[C@H]12)c1csc(N)n1 [Cefditoren Pivoxil] (concentration: 25 µM) | 0.9999 ± 0.0094 | 0.77 ± 0.14 |

| Structure (SMILES) | mean cell size [1] | cell count [2] |
| --- | --- | --- |
| CCCCCCCCCCCCCCCC(=O)O[C@@H]1[C@@H](O)[C@@H](O)[C@@H]([C@H](NC(=O)[C@@H]2C[C@@H](CCC)CN2C)[C@H](C)Cl)O[C@@H]1SC [Clindamycin Palmitate·HCl] (concentration: 25 µM) | 1 ± 0.044 | 0.725 ± 0.025 |
| C[C@H]1[C@H](NC(=O)/C(=N\OC(C)(C)C(=O)O)c2csc(N)n2)C(=O)N1S(=O)(=O)O [Aztreonam] (concentration: 25 µM) | 0.927 ± 0.022 | 0.64 ± 0.086 |
| CN1CCN2c3ncccc3Cc3ccccc3C2C1 (stereo unspecified) [Mirtazapine] (concentration: 25 µM) | 0.958 ± 0.033 | 0.951 ± 0.02 |
| CC(C)OC(=O)CCC/C=C\C[C@@H]1[C@@H](/C=C/[C@@H](O)COc2cccc(C(F)(F)F)c2)[C@H](O)C[C@@H]1O [Travoprost] (concentration: 25 µM) | 0.92 ± 0.022 | 0.668 ± 0.084 |
| CC1(C)S[C@@H]2[C@H](NC(=O)Cc3ccccc3)C(=O)N2[C@H]1C(=O)O [Penicillin G Potassium (Benzylpenicillin)] (concentration: 25 µM) | 0.948 ± 0.019 | 0.934 ± 0.041 |
| CC(CCc1ccc(O)cc1)NCCc1ccc(O)c(O)c1 (stereo unspecified) [Dobutamine·HCl] (concentration: 25 µM) | 0.952 ± 0.042 | 0.464 ± 0.13 |
| CC(=O)Oc1ccc(C(c2ccc(OC(C)=O)cc2)c2ccccn2)cc1 [Bisacodyl] (concentration: 25 µM) | 0.915 ± 0.013 | 0.813 ± 0.09 |
| C#C[C@]1(O)CC[C@H]2[C@@H]3CCC4=CC(=O)CC[C@@H]4[C@H]3CC[C@@]21C [Norethindrone] (concentration: 25 µM) | 0.948 ± 0.024 | 0.901 ± 0.084 |
| Cn1c(=O)c2[nH]cnc2n(C)c1=O [Aminophylline] (concentration: 25 µM) | 0.96 ± 0.035 | 0.984 ± 0.066 |
| CC(C(=O)O)c1cccc(Oc2ccccc2)c1 (stereo unspecified) [Fenoprofen Calcium] (concentration: 25 µM) | 0.901 ± 0.05 | 0.314 ± 0.15 |
| CC(C)NCC(O)c1ccc(NS(C)(=O)=O)cc1 (stereo unspecified) [Sotalol·HCl] (concentration: 25 µM) | 0.893 ± 0.059 | 0.268 ± 0.17 |
| CCOC(=O)C1=C(C)NC(C)=C(C(=O)OC)C1c1cccc(Cl)c1Cl (stereo unspecified) [Felodipine] (concentration: 25 µM) | 0.9169 ± 0.007 | 0.922 ± 0.12 |
| O=C(O)C[C@H](O)C[C@H](O)/C=C/c1c(C2CC2)nc2ccccc2c1-c1ccc(F)cc1 [Pitavastatin Calcium] (concentration: 25 µM) | 0.9938 ± 0.0093 | 0.647 ± 0.065 |
| CCN[C@H]1C[C@H](C)S(=O)(=O)c2sc(S(N)(=O)=O)cc21 [Dorzolamide·HCl] (concentration: 25 µM) | 0.965 ± 0.04 | 0.675 ± 0.14 |
| CCCCc1nc(Cl)c(CO)n1Cc1ccc(-c2ccccc2-c2nnn[nH]2)cc1 [Losartan Potassium] (concentration: 25 µM) | 0.922 ± 0.041 | 0.418 ± 0.1 |
| COC(=O)N[C@H](C(=O)N[C@@H](Cc1ccccc1)[C@@H](O)CN(Cc1ccc(-c2ccccn2)cc1)NC(=O)[C@@H](NC(=O)OC)C(C)(C)C)C(C)(C)C [Atazanavir] (concentration: 25 µM) | 1.04 ± 0.052 | 0.658 ± 0.054 |
| CC(=O)CC(c1ccccc1)c1c(O)c2ccccc2oc1=O (stereo unspecified) [Warfarin·Na] (concentration: 25 µM) | 1.04 ± 0.051 | 0.708 ± 0.045 |
| Clc1ccc(C(c2ccccc2Cl)C(Cl)Cl)cc1 (stereo unspecified) [Mitotane] (concentration: 25 µM) | 1 ± 0.02 | 0.866 ± 0.14 |
| CC1(C)O[C@@H]2C[C@H]3[C@@H]4C[C@H](F)C5=CC(=O)CC[C@]5(C)[C@H]4[C@@H](O)C[C@]3(C)[C@]2(C(=O)CO)O1 [Flurandrenolide] (concentration: 25 µM) | 0.916 ± 0.035 | 0.638 ± 0.12 |
| CN1CCN(CCCN2c3ccccc3Sc3ccc(C(F)(F)F)cc32)CC1 [Trifluoperazine·HCl] (concentration: 2.5 µM) | 1.072 ± 0.01 | 0.776 ± 0.13 |
| COC(c1ccccc1)(c1ccccc1)[C@H](Oc1nc(C)cc(C)n1)C(=O)O [Ambrisentan] (concentration: 25 µM) | 0.975 ± 0.043 | 0.757 ± 0.088 |
| CC(C)(O)c1ccccc1CC[C@@H](SCC1(CC(=O)O)CC1)c1cccc(/C=C/c2ccc3ccc(Cl)cc3n2)c1 [Montelukast·Na] (concentration: 25 µM) | 1.02 ± 0.077 | 0.476 ± 0.16 |
| Cc1ccsc1C(=CCCN1CCC[C@@H](C(=O)O)C1)c1sccc1C [Tiagabine·HCl] (concentration: 25 µM) | 0.936 ± 0.064 | 0.839 ± 0.013 |
| CN(C)/N=N/c1[nH]cnc1C(N)=O [Dacarbazine] (concentration: 25 µM) | 0.981 ± 0.048 | 0.836 ± 0.093 |
| CC(C)(O/N=C(\C(=O)N[C@@H]1C(=O)N2C(C(=O)[O-])=C(C[n+]3ccccc3)CS[C@H]12)c1csc(N)n1)C(=O)O [Ceftazidime] (concentration: 25 µM) | 0.958 ± 0.011 | 0.884 ± 0.095 |
| CCC(=O)O[C@]1(C(=O)CCl)[C@@H](C)C[C@H]2[C@@H]3CCC4=CC(=O)C=C[C@]4(C)[C@@]3(F)[C@@H](O)C[C@@]21C [Clobetasol Propionate] (concentration: 25 µM) | 0.898 ± 0.015 | 0.881 ± 0.18 |
